Results filed as inconclusive are left out. The source made the active and inactive calls. Rule for the calls: active = hit-call score of the fitted dose curve at least 0.9, where 1 is the maximum; inconclusive = response in the unintended direction; inactive = score below 0.9.
target: human Vascular Endothelial Growth Factor Receptor 3 (VEGFR3), FLT4 (gene 2324) (UniProt P35916); assay: NVS_ENZ_hVEGFR3: NovaScreen (NVS) Enzymatic Assay for human Vascular Endothelial Growth Factor Receptor 3 (VEGFR3) (AID 2283229)
Procedure, shortened: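 Cell-free recombinant VEGFR3 kinase reaction with fluorescent substrate, read 1 h after dosing by electrophoretic mobility shift separation of substrate and product. Single-concentration duplicate screen at 25 uM, then concentration-response up to 50 uM; loss of activity versus DMSO.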

Sequence of human Vascular Endothelial Growth Factor Receptor 3 (VEGFR3), FLT4 (gene 2324) (P35916 whole entry, looked up): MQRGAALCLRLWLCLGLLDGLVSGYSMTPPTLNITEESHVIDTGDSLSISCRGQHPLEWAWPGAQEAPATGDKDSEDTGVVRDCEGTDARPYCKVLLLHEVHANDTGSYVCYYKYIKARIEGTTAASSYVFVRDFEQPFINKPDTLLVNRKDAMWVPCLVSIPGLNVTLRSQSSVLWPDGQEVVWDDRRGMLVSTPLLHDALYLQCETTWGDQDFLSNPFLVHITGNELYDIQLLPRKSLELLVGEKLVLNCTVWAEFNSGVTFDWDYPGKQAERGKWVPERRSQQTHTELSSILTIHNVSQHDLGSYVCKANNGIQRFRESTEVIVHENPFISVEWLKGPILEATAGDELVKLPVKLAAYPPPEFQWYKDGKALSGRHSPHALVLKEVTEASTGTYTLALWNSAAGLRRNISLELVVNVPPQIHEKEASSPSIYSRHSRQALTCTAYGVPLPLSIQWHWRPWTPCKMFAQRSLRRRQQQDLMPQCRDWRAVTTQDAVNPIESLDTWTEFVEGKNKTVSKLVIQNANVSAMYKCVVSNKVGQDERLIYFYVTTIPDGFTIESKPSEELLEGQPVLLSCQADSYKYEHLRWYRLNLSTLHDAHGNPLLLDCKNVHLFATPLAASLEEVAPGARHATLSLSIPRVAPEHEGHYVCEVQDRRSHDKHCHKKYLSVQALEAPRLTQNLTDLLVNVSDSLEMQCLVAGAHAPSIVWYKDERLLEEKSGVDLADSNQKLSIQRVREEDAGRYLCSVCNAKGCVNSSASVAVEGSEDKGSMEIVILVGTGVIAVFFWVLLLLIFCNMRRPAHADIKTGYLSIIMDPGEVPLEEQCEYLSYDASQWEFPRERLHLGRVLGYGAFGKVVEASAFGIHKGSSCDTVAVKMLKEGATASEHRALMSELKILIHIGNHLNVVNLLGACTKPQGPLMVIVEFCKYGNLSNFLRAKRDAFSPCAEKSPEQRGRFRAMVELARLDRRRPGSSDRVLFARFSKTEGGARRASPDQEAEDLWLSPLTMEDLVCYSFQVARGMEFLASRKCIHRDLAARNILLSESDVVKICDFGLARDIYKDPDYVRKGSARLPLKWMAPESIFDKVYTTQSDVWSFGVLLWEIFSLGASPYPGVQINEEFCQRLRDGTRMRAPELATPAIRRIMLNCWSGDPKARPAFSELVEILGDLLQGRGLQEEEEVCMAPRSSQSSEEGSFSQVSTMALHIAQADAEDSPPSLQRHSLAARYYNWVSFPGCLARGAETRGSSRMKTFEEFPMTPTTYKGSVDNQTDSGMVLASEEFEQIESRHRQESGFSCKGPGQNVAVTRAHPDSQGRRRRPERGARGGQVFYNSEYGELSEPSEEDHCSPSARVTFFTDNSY

Row | SMILES | outcome | AC50
1 | Nc1cccc2c(N)cccc12 | inactive | 
2 | O=C(O)Cc1cc(I)c(Oc2cc(I)c(O)c(I)c2)c(I)c1 | inactive | 
3 | CCN(CC)CCNc1ccc(CNC=O)c2sc3ccc(OC)cc3c(=O)c12 | inactive | 
4 | CCCCCCCCCCCCc1ccccc1S(=O)(=O)O |  | 9.14 µM (active)

target: human Vascular Endothelial Growth Factor Receptor 2 (VEGFR2), KDR (gene 3791) (UniProt P35968); assay: NVS_ENZ_hVEGFR2: NovaScreen (NVS) Enzymatic Assay for human Vascular Endothelial Growth Factor Receptor 2 (VEGFR2) (AID 2283230)
Procedure, shortened: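 Cell-free recombinant VEGFR2 kinase, fluorescent substrate with electrophoretic mobility-shift separation; read 1 h after dosing. Screened at 25 uM in duplicate, hits to concentration-response up to 50 uM; loss-of-signal versus DMSO.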

Sequence of human Vascular Endothelial Growth Factor Receptor 2 (VEGFR2), KDR (gene 3791) (P35968 whole entry, looked up): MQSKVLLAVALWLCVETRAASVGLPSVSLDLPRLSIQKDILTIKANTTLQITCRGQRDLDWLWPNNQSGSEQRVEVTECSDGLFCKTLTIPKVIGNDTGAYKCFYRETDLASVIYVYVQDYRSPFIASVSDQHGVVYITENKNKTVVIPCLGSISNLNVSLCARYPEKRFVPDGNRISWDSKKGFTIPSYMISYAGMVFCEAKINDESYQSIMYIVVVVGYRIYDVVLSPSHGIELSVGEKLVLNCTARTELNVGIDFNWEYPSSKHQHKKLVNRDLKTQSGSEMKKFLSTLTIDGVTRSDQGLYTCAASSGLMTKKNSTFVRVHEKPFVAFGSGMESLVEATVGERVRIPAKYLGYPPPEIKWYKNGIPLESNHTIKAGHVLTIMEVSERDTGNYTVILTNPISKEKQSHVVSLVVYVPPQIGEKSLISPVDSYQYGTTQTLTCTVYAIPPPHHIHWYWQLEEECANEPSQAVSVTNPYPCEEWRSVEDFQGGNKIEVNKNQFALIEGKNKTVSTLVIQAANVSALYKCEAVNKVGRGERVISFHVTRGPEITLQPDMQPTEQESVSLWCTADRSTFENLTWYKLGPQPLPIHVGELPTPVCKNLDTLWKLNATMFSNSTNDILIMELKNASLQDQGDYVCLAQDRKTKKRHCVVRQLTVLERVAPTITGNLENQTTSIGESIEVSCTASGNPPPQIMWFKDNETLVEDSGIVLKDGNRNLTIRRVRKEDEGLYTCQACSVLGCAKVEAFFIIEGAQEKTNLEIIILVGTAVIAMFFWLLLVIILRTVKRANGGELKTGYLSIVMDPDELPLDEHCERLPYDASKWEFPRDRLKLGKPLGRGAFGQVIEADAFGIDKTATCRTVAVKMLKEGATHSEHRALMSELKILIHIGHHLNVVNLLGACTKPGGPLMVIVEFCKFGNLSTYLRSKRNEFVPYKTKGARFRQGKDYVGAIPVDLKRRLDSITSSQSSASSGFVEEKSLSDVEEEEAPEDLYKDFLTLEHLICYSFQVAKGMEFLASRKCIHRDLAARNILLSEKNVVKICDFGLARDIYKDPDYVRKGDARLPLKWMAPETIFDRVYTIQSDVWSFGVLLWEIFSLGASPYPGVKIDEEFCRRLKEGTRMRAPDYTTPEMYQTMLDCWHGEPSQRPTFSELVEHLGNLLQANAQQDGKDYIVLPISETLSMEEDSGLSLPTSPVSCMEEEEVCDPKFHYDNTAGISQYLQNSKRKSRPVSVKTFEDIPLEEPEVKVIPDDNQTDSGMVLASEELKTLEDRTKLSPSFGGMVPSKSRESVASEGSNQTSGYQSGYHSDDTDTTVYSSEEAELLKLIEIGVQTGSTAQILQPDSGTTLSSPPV

Row | SMILES | outcome | AC50
5 | O=C(O)Cc1cc(I)c(Oc2cc(I)c(O)c(I)c2)c(I)c1 | inactive | 
6 | CCCOc1sc(C(=O)N2CCC(c3cc(CN)ccc3F)CC2)c(C)c1Br | inactive | 
7 | CCN(CC)CCNc1ccc(CNC=O)c2sc3ccc(OC)cc3c(=O)c12 | inactive | 
8 | Oc1cc2ccccc2c2ccccc12 |  | 7.7 µM (active)
9 | CCCCCCCCCCCCc1ccccc1S(=O)(=O)O |  | 39.2 µM (active)
10 | CC(C)(C)c1ccc(O)c(C(C)(C)C)c1 | inactive | 

target: sheep Cyclooxygenase-2 (Cox2), PTGS2 (gene 443460) (UniProt P79208); assay: NVS_ENZ_oCOX2: NovaScreen (NVS) Enzymatic Assay for sheep Cyclooxygenase-2 (Cox2) (AID 2283231)
Method: NVS_ENZ_oCOX2 is a biochemical, single-readout assay that uses extracted gene-proteins from Ovine placenta in a tissue-based cell-free assay. Measurements were taken 0.66 hour after chemical dosing in a 96-well plate.NVS_ENZ_oCOX2 is one of one assay component(s) measured or calculated from the NVS_ENZ_oCOX2 assay. It is designed to make measurements of enzyme activity, a form of enzyme reporter, as detected with absorbance signals by Colorimetric technology.Data from the assay component NVS_ENZ_oCOX2 was analyzed into 1 assay endpoint. This assay endpoint, NVS_ENZ_oCOX2, was analyzed in the positive analysis fitting direction relative to DMSO as the negative control and baseline of activity. Using a type of enzyme reporter, loss-of-signal activity can be used to understand changes in the enzymatic activity as they relate to the gene PTGS2. Furthermore, this assay endpoint can be referred to as a primary readout, because this assay has produced multiple assay endpoints where this one serves a enzymatic activity function. To generalize the intended target to other relatable targets, this assay endpoint is annotated to the oxidoreductase intended target family, where the subfamily is cyclooxygenase.
Binding assays used specific radioligands (tritiated, iodinated) with non-radioactive competitive displacement ligands in agonist or antagonist protocols (as indicated) and various reference compounds and inhibitors to titrate specific binding to receptors and transporters. Most enzyme assays (CYPs, kinases, phosphatases, proteases, HDACs) used recombinant protein and specific substrates (fluorescence mostly, some colorimetric and radioactive) and inhibitors, followed by a biochemical separation of substrate and product. All assays for the biochemical HTS were initially run in duplicate at a single concentration (10 uM for CYP450 assays and 25 uM for all others). […]

Sequence of sheep Cyclooxygenase-2 (Cox2), PTGS2 (gene 443460) (P79208 whole entry, looked up): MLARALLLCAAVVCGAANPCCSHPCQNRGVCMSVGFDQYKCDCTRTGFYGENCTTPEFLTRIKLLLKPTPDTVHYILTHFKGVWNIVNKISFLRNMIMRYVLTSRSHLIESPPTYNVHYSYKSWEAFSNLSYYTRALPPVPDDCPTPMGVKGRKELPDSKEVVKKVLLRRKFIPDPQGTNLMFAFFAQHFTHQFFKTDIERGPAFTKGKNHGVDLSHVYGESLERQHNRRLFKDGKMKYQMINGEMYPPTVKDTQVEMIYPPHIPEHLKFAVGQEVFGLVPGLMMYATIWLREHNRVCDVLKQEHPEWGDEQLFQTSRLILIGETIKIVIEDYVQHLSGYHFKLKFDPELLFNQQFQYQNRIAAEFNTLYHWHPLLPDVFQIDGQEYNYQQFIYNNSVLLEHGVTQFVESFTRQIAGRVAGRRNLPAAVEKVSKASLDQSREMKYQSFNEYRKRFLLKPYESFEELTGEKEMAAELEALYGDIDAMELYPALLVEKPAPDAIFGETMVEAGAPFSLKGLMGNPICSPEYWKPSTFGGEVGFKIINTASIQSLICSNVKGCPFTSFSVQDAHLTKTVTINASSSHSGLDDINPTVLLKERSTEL

Row | SMILES | AC50 | outcome
11 | CCCOC(=O)c1ccc(O)cc1 | 25 µM (active) | 
12 | OC1CCCCC1 |  | inactive
13 | NC(=O)N(O)[C@@H]1C=C[C@H](Oc2cccc(Oc3ccc(F)cc3)c2)C1 |  | inactive

From PubChem BioAssay (EPA / NIEHS)
